According to PubChem BioAssay:
A number with no mark means an inactive call. A call without a number means that no potency is given here. For some assays here: Potency and affinity values are given separately. Active and inactive are the calls of the source. Unless noted, no rule for the calls is given here.

Key:
[1] = antimalarial activity against Dd2 strain (AID 2302;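 active = growth inhibition above 50% at the single 2 µM test dose, taken to imply half-maximal potency below 2 µM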); details: P. falciparum Dd2 in RBCs, LDH growth readout, 72 h; at 2 µM; active compounds read high
[2] = HepG2 cytotoxicity, primary screen, cytotoxicity control for P. falciparum antimalarial project, cell-based, ATP luminescence (AID 2303;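 active = inhibition above 50%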); details: HepG2 viability, 24-48 h, at 10 µM, active compounds read high
[3] = biological target: L-lactate dehydrogenase (Plasmodium falciparum (isolate CDC / Honduras)) (UniProt Q27743); test: PfLDH activity inhibition – cell lysate, 3D7 strain, counter-screen for P. falciparum growth inhibition project (AID 2304); details: P. falciparum 3D7 crude extract, LDH APAD/NBT absorbance; at 2 µM; active compounds read high
Sequence of L-lactate dehydrogenase (Plasmodium falciparum (isolate CDC / Honduras)) (Q27743 whole entry, looked up): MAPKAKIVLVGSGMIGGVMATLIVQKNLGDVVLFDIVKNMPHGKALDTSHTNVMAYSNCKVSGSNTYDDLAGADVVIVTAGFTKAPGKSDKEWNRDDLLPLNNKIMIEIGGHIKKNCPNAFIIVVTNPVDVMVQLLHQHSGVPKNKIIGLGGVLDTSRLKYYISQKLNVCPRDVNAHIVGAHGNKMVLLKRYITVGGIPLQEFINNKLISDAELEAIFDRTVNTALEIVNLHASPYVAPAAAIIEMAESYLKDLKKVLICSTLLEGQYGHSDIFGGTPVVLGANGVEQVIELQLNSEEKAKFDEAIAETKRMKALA

[4] = inhibition of 3D7 malaria parasite growth – strain 3D7 (AID 2306); details: P. falciparum 3D7 erythrocytic growth, LDH absorbance, 72 h; at 2 µM; active compounds read high
[5] = biological target: Calcium-dependent protein kinase 1 (Plasmodium falciparum (isolate 3D7)) (UniProt P62344); test: PfCDPK1 kinase inhibitors, biochemical, TCAMS library (AID 1159585; cut-off not given, nearly all actives have IC50 up to about 0.98 µM;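 also: inhibitors leave more ATP so luminescence rises with inhibition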); details: recombinant PfCDPK1, Kinase-Glo ATP depletion luminescence
Sequence of Calcium-dependent protein kinase 1 (Plasmodium falciparum (isolate 3D7)) (P62344 whole entry, looked up): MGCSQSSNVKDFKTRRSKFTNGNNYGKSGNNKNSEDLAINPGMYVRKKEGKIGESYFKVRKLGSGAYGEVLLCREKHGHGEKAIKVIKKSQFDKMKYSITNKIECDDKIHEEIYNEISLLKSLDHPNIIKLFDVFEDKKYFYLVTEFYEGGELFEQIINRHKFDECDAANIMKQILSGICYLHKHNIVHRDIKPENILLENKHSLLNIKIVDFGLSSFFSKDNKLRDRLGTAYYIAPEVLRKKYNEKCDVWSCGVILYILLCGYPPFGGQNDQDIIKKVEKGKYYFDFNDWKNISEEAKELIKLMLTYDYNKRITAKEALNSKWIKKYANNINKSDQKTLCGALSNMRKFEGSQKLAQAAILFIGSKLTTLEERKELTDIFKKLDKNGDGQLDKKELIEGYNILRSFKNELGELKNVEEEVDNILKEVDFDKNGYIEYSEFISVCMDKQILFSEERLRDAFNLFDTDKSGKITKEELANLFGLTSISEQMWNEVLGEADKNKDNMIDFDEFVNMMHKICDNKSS

[6] = biological target: Plasmodium falciparum protein kinase 6 (PK6, PF3D7_1337100) (UniProt Q8IDW1); test: PfPK6 kinase inhibitors, biochemical, TCAMS library (AID 1159586); details: recombinant PfPK6, Kinase-Glo ATP depletion luminescence
Sequence of Plasmodium falciparum protein kinase 6 (PK6, PF3D7_1337100) (Q8IDW1 1-305): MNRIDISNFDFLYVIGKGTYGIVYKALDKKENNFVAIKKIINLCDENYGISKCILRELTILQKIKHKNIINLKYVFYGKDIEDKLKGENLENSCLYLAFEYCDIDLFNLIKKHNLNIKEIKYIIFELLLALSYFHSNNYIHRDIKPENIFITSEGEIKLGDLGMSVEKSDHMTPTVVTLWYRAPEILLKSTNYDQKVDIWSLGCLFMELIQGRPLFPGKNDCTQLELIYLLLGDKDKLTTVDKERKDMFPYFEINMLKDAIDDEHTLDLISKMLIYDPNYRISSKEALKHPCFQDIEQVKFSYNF

[7] = biological target: Protein kinase 7 (PK7), Plasmodium falciparum 3D7 (PF3D7_0213400) (UniProt Q7YTF7); test: inhibition of Plasmodium PK7 catalytic activity – biochemical, TCAMS antimalarial set, Kinase-Glo luminescence (AID 1159587); details: recombinant PfPK7, Kinase-Glo ATP depletion luminescence
Sequence of Protein kinase 7 (PK7), Plasmodium falciparum 3D7 (PF3D7_0213400) (Q7YTF7 1-343): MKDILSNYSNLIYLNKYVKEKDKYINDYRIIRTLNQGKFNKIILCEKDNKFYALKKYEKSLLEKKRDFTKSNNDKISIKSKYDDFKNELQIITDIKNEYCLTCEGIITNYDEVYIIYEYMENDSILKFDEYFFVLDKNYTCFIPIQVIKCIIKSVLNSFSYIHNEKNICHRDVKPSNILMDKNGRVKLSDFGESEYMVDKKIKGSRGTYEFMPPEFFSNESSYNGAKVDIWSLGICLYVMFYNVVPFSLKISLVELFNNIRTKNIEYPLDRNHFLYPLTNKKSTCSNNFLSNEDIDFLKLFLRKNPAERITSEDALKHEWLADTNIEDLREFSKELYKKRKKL

[8] = biological target: Calcium-dependent protein kinase 4 (Plasmodium falciparum (isolate 3D7)) (UniProt Q8IBS5); test: PfCDPK4 kinase inhibitors, biochemical, TCAMS library (AID 1159588; cut-off not given, nearly all actives have IC50 up to about 0.91 µM); details: recombinant PfCDPK4, Kinase-Glo ATP depletion luminescence
Sequence of Calcium-dependent protein kinase 4 (Plasmodium falciparum (isolate 3D7)) (Q8IBS5 whole entry, looked up): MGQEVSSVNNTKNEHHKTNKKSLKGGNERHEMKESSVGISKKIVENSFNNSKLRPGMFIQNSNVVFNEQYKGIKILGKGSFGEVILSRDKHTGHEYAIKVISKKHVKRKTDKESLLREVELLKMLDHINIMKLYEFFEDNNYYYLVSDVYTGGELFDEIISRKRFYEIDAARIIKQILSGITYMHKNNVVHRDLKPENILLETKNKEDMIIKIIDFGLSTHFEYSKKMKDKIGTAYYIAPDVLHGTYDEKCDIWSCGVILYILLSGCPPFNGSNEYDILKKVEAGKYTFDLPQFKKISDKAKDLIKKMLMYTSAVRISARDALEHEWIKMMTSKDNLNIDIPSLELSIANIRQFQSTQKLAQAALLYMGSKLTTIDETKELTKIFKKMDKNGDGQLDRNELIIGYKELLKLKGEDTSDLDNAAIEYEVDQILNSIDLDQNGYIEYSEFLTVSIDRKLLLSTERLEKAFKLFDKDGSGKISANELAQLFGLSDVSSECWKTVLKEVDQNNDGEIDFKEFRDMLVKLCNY

Compound	growth inhibition [1]	inhibition [2]	inhibition [3] [%]	growth inhibition [4]	outcome [5]	outcome [6]	outcome [7]	outcome [8]
O=C(/C=C/c1ccc(Cl)c(Cl)c1)NCCCCCN1CCN(C(=O)Nc2ccc(C(F)(F)F)cc2)CC1	-1%	26%	-5	99% (active)	inactive	inactive	inactive	inactive
COc1ccc(NC(=O)Nc2cccc(-c3cccc(-c4nc5ccccc5[nH]4)c3)c2)cc1	41%	41%	3	101% (active)	inactive	inactive	inactive	inactive
COc1cccc(OC)c1OCCCOc1c(C)nc(N)nc1N	-1%	31%	0	97% (active)	inactive	inactive	inactive	inactive
O=C(c1cccs1)N1N=C(c2cccs2)CC1c1cccc([N+](=O)[O-])c1 (stereo not given)	27%	5%	-10	95% (active)	inactive	inactive	inactive	inactive
O=S(=O)(Nc1cc2c(cc1O)CCNCC2)c1ccc(-c2ccc(Cl)cc2)cc1	0%	10%	3	99% (active)	inactive	inactive	inactive	inactive
CCCCc1ccc(-c2ccc3[nH]c(C)c(Br)c(=O)c3c2)cc1	97% (active)	-10%	-2	97% (active)	inactive	inactive	inactive	inactive
CCN(CCCN1CCCCC1)c1cc(C)nc(Nc2ccc(C)c(F)c2)n1	92% (active)	20%	-5	102% (active)	inactive	inactive	inactive	inactive
Cc1ccccc1Cn1c(CN2CCC(C(=O)NC3CC3)CC2)cc2ccccc21	96% (active)	7%	-2	97% (active)	inactive	inactive	inactive	inactive
Cc1cccc(CNc2nc(C)cc(N[C@@H](CC(C)C)C(=O)NCc3cccc(F)c3)n2)c1	32%	13%	-3	91% (active)	inactive	inactive	inactive	inactive
O=C1C([N+](=O)[O-])=C(O)c2cccc(F)c21	13%	9%	0	95% (active)	inactive	inactive	inactive	inactive
O=[N+]([O-])c1cccc(CNCC2CCN(Cc3ccc(-c4ccccc4)cc3)CC2)c1	91% (active)	28%	6	101% (active)	inactive	inactive	inactive	inactive
CC(C)Oc1cc2c(cc1NS(=O)(=O)c1ccc(-c3ccc(Cl)cc3)cc1)CCN(C)CC2	65% (active)	100% (active)	-3	99% (active)	inactive	inactive	inactive	inactive
CN1C(=C2SC(=Nc3ccc4ncccc4c3)N(Cc3ccccc3)C2=O)Sc2ccc(Cl)cc21	75% (active)	4%	-2	99% (active)	inactive	inactive	inactive	inactive
COc1ccccc1-c1ccc(CNC(=O)C(CN2CCN(C)CC2)c2ccccc2)cc1 (stereo not given)	4%	3%	2	90% (active)	inactive	inactive	inactive	inactive
Cc1cc(Cl)c(S(=O)(=O)NC2CCCC2)cc1OCC(=O)NC1CCCCC1	91% (active)	19%	-6	97% (active)	inactive	inactive	inactive	inactive
Cc1cc(-c2ccc3c(c2)CC[C@@H](N[C@@H](C)c2ccccc2)C3)cnc1N	7%	3%	-2	98% (active)	inactive	inactive	inactive	inactive
COc1cc2nc(C)nc(Nc3ccc(Cc4ccccc4)cc3)c2cc1OC	99% (active)	16%	-1	101% (active)	inactive	inactive	inactive	inactive
CCNc1cc(C(=O)N[C@@H](Cc2ccccc2)[C@H](O)CN[C@@H]2CCc3ccccc32)cc(N2CCCC2=O)c1	93% (active)	-5%	6	92% (active)	inactive	inactive	inactive	inactive
CCCC1N=C(N)N=C(N)N1c1ccc(C)c(C)c1 (stereo not given)	-2%	7%	-3	95% (active)	inactive	inactive	inactive	inactive
COc1ccc2c(c1)OC(C)(C)CC2=NOS(=O)(=O)c1ccc(C)cc1	12%	10%	4	97% (active)	inactive	inactive	inactive	inactive

Compound	growth inhibition [1]	inhibition [2]	inhibition [3] [%]	growth inhibition [4]	outcome [5]	outcome [6]	outcome [7]	outcome [8]
CC(C)CNCc1cccc(-c2ccc(CN(CCCN3CCN(C)CC3)C(=O)CCC3CCCC3)cc2)c1	89% (active)	82% (active)	0	98% (active)	inactive	inactive	inactive	inactive
CCCCCC(C)C(C)c1cc(OC(N)=O)c2c(c1)OC(C)(C)C=C2c1ccncc1 (stereo not given)	-1%	81% (active)	0	96% (active)	inactive	inactive	inactive	inactive
Fc1cccc(Cn2ncc3cc(Nc4ncnc5sc(C#Cc6ncc[nH]6)cc45)ccc32)c1	30%	31%	0	101% (active)	inactive	inactive	inactive	inactive
CCOC(=O)Cc1nc(N)c(C(=O)OCC)[nH]1	24%	2%	-1	94% (active)	inactive	inactive	inactive	inactive
Cc1ccc(C)c(NC(=O)CC2C(=O)N(c3ccccc3)C(=S)N2Cc2ccco2)c1 (stereo not given)	99% (active)	9%	-1	101% (active)	inactive	inactive	inactive	inactive
O=C(N[C@@H](Cc1ccccc1)C(=O)NC1CCCCCC1)c1ccc(O)c(-c2ccc(Cl)c(Cl)c2)c1	99% (active)	-6%	-9	92% (active)	inactive	inactive	inactive	inactive
COc1nc2c(CCN3CCC(NCc4ccc5c(n4)NC(=O)CO5)CC3)c(Cl)cnc2cc1F	40%	17%	-9	99% (active)	inactive	inactive	inactive	inactive
CCc1ccc(CN2CCC(CNC(=O)c3cc(-c4cccc(F)c4)cs3)C2)cc1 (stereo not given)	4%	23%	2	84% (active)	inactive	inactive	inactive	inactive
Nc1ncc(-c2ccccc2)cc1/C=C/c1cccnc1	9%	33%	-2	91% (active)	inactive	inactive	inactive	inactive
CC(C)CCN1CCC(Oc2ccc(NC(=O)c3ccc(F)cc3)cc2Cl)CC1	88% (active)	33%	4	98% (active)	inactive	inactive	inactive	inactive
COc1ccc2c(c1)Nc1ccc(Cl)cc1C2N (stereo not given)	99% (active)	16%	3	101% (active)	inactive	inactive	inactive	inactive
Cc1cccc2[nH]c(-c3cccc(-c4ccc(CNCc5cnn(-c6ccccc6)n5)cc4)c3)nc12	66% (active)	20%	-4	102% (active)	inactive	inactive	inactive	inactive
O=C(NC1CC1)c1ccc(N2CCC(Cc3ccccc3)CC2)nc1	92% (active)	13%	5	95% (active)	inactive	inactive	inactive	inactive
Cc1cc(Nc2ccc(Cl)c(Cl)c2)n2nc(C)nc2n1	97% (active)	6%	-4	97% (active)	inactive	inactive	inactive	inactive
CCOc1cc(Br)c(C(C)NC(=O)c2cccc(OC)c2)cc1OCC (stereo not given)	37%	-1%	3	90% (active)	inactive	inactive	inactive	inactive
COCCNCC(O)Cn1c2ccc(Cl)cc2c2cc(Cl)ccc21 (stereo not given)	74% (active)	15%	0	95% (active)	inactive	inactive	inactive	inactive
CC(=O)Nc1ccc(OCCN(Cc2ccccc2C(F)(F)F)c2ccc(C#N)c(C(F)(F)F)c2)c(Cl)c1	78% (active)	-6%	-3	98% (active)	inactive	inactive	inactive	inactive
Cc1cc(OCCCN2CCCCC2)ccc1NC(=O)COc1ccc(Cl)cc1C(=O)c1cc(Cl)cc(C#N)c1	16%	28%	-8	93% (active)	inactive	inactive	inactive	inactive
O=c1cc(NCCCNCc2ccc(C(F)(F)F)s2)[nH]c2ccccc12	68% (active)	-11%	2	99% (active)	inactive	inactive	inactive	inactive
CN1CCN(c2cc3c(cc2Cl)CCN3C(=O)Nc2ccc(NC(=O)c3ccc(C(F)(F)F)cc3)cc2)CC1	99% (active)	98% (active)	-4	100% (active)	inactive	inactive	inactive	inactive
